# Assay outcomes deposited in PubChem BioAssay by The Scripps Research Institute Molecular Screening Center.
# A selection: hits, their analogues and other compounds. The true share with any hit is near 0.9%.
# PPARg SRC-1 ag = PPARgamma-driven SRC-1 recruitment agonism | P37231 | PPARgamma-SRC-1 coactivator recruitment biochemical assay | activation, % at 8 µM | 200,000 tested, 0.41% active | AID 631; in the data active = activation above about 19%;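 also: 0% = DMSO and 100% = reference agonist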
# Target sequence (P37231 whole entry, looked up): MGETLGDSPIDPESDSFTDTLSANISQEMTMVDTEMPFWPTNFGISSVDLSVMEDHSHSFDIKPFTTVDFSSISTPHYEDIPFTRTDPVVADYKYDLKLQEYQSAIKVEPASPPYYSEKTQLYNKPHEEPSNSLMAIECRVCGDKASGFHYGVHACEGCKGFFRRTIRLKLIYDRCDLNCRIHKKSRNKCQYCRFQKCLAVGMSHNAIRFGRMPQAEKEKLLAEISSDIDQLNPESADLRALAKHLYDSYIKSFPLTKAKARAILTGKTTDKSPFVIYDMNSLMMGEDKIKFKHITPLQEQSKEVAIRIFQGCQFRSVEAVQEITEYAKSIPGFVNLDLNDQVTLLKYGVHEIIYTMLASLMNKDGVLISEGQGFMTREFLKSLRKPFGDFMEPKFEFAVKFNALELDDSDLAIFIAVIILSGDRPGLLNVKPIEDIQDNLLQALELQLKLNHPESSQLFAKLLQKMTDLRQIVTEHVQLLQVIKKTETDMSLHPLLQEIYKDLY
# PPARg SRC3 recr = promotes SRC-3 coactivator recruitment by human PPARgamma; P37231; biochemical PPARgamma/SRC-3 coactivator recruitment assay; activation, % at 8 µM; 200,000 tested, 0.26% active; AID 731; in the data active = activation above about 23%;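 also: 0% = DMSO and 100% = reference agonist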
# PPARg SRC2 recr = promotes SRC-2 coactivator recruitment by human PPARgamma. P37231. PPARgamma LBD-SRC-2 recruitment, biochemical. activation, % at 8 µM. 200,000 tested, 0.34% active; in the data active = activation above about 22%;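 also: 0% = vehicle and 100% = reference agonist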
# SRC1 TRFRET art = flags TR-FRET format artefacts in PPARgamma SRC-1 recruitment agonist screen. TR-FRET ratio at 8 µM. 99,000 tested, 0.34% active. TR-FRET detection artefact counter-screen, emission ratio; stronger effect = higher value; in the data active = TR-FRET ratio above about 2300
# TR-FRET SRC-2 ct = flags TR-FRET format artefacts in PPARgamma SRC-2 recruitment agonist screen; TR-FRET artefact counter-screen; stronger effect = higher value; TR-FRET ratio at 8 µM; 200,000 tested, 0.4% active
# SRC3 TRFRET art = TR-FRET artefact, counter-screen to PPARgamma/SRC-3 agonist assay; TR-FRET ratio at 8 µM; 99,000 tested, 0.39% active; PPARgamma/SRC-3 format; stronger effect = higher value
# * = called active by the depositor; / = no result given. Rule as the data show it, unless noted: active = TR-FRET ratio above about 2000; inactive = the rest.
SMILES,PPARg SRC-1 ag,PPARg SRC3 recr,PPARg SRC2 recr,SRC1 TRFRET art,TR-FRET SRC-2 ct,SRC3 TRFRET art
CCC(C)C(NC(=O)C(C)NC(=O)CNC(=O)CNC(=O)OCc1ccccc1)C(=O)OC (stereo not drawn),7,7,1,/,1514,/
CC1(C)CC(=O)C(C(=O)Cc2ccccc2[N+](=O)[O-])C(=O)C1,3,4,6,1522,1531,1748
COc1ccc(OC)c(/C=N\NC(=O)CC(=O)NCCc2ccccc2)c1,7,4,10,2318*,1584,1704
CNC(=S)N1N=C(c2ccc(C)cc2)CC1c1ccc(OC)c(OC)c1 (stereo not drawn),0,1,-1,1680,1450,1440
CCC1CCCCN1C(=O)CSc1nc(N)cc(N)n1 (stereo not drawn),0,1,0,1816,1990*,1654
CC(C)C(=O)N1C2CCC1CC(O)(c1ccc(F)cc1)C2 (stereo not drawn),-1,48*,-4,/,1527,/
COc1ccc(NS(=O)(=O)c2ccc(N3CCCC3)c(NC(=S)Nc3cccc(S(=O)(=O)N(C)C)c3)c2)cc1,4,-3,-8,2504*,1957,2049
CCSc1ccccc1C(=O)N1CCN(Cc2ccc3c(c2)OCO3)CC1,0,8,4,/,1434,/
C=CCN(CC=C)Cc1c(O)ccc2c1oc(=O)c1ccccc12,21*,20,20,/,1879,/
O=C1OCCN1C(=O)[C@H]1[C@H](c2ccc(Cl)cc2)C(c2cccc(Cl)c2)=NN1c1ccccc1,11,8,16,3296*,2617*,2817*
C=CCN1C=CC(=C/C=C(/C#N)C(=O)OCC)C=C1,26*,2,3,/,1483,/
COC(=O)Cc1ccc(NC(=S)N2CCN(c3ccc(F)cc3)CC2)cc1,5,3,-2,1734,1456,1664
CC(=O)c1cc(NC(=O)c2cccc(C(F)(F)F)c2)c(=O)oc1/C=C/N(C)C,6,-7,-4,/,1377,/
COc1cccc(/C=N/NC(=O)c2csc(-n3nc(C)cc3C(F)(F)F)n2)c1,4,27*,9,/,1596,/
Oc1ccc(NCc2cccc(OCc3ccc(F)cc3)c2)cc1,23*,3,-1,1688,1856,1598
CCN(CC)C(=O)Cn1c(=O)n(-c2ccccc2)c(=O)c2c3c(sc21)CCC3,-2,5,22*,/,2144*,/
CCOC(=O)c1c(NC(=O)CSc2nnc(CNc3ccc(F)cc3)o2)sc(C(C)=O)c1C,10,34*,13,/,1619,/
c1ccc2c(-c3cc(C4CCNCC4)[nH]n3)cccc2c1,4,6,12,1825,1728,1688
C/C(N)=C(/C#N)C(=O)CSc1nnc(Nc2cccc(C)c2C)s1,4,6,3,/,1532,/
CSc1ncccc1C(=O)OCC(=O)c1ccc(Br)s1,11,16,15,2355*,1749,3227*
CC(C)(C)c1nnc(NC(=O)CN2C(=O)C3C4C=CC(C4)C3C2=O)s1 (stereo not drawn),0,36*,-11,/,1429,/
CC(=O)c1ccccc1OC(=O)COc1ccc(Cl)cc1C,5,4,7,1637,1365,1540
COC(=O)c1ccccc1NC(=O)CNC(=O)c1ccc(OC)c(OC)c1,-5,-4,4,1724,1329,1553
CCOC(=O)c1c(NC(=O)CSc2nc3ccccc3s2)sc(C(C)=O)c1C,-2,0,3,/,2122*,/
CCN1/C(=C/c2ccc3cc(C)ccc3[n+]2CC)Sc2cc(C)ccc21,17,2,11,1885,1571,2049
SMILES,PPARg SRC-1 ag,PPARg SRC3 recr,PPARg SRC2 recr,SRC1 TRFRET art,TR-FRET SRC-2 ct,SRC3 TRFRET art
CN(C)c1ccc(N=C/C=C2\N(C)c3ccccc3C2(C)C)cc1,3,28*,8,/,1577,/
Cc1sc(NC(=O)Cc2ccc3c(c2)OCO3)nc1-c1ccc2c(c1)CCN2C(=O)c1cccc(F)c1,-1,2,7,1641,1658,1615
COc1ccccc1CNC(=O)CCCOc1cc(=O)n(C)c2ccccc12,2,9,8,/,1525,/
COc1ccc(OCC(=O)NNC(=O)CCc2ccccc2)cc1,-11,-3,-2,1505,1544,1553
O=C(COc1ccc2ccccc2c1)NNC(=O)Cc1ccccc1,65*,15,20,2551*,1727,1802
CCOCCCNC(=O)/C(C#N)=C/c1cc(OC)c(O)c([N+](=O)[O-])c1,6,-3,8,1839,1780,1814
COc1cccc(-c2nn(-c3ccccc3)cc2C(=O)OCC(=O)Nc2ncc(Cl)cc2Cl)c1,8,0,11,2559*,2626*,3059*
CCOC(=O)c1oc2ccc(Cl)cc2c1NC(C)=O,8,7,-2,1793,1537,1696
O=C(CCCCCn1c(=S)[nH]c2ccc(N3CCOCC3)cc2c1=O)NCc1ccc2c(c1)OCO2,3,13,6,1919,1663,3424*
Cc1onc(NC(=O)c2ccc(Cl)cc2Cl)c1Br,6,-1,8,1945,1652,1543
O=C(CCCCCn1c(=S)[nH]c2ccc(N3CCOCC3)cc2c1=O)NCc1ccc(Cl)cc1,5,8,6,2133,1687,2786*
CC(C)Oc1ccc(CC2CCC(=O)N(C)C2=O)cc1 (stereo not drawn),1,6,8,1878,1764,1613
O=C(CCn1cnc(-c2ccccc2)c1-c1ccccc1)N/N=C/c1ccccc1O,-6,0,-3,1711,1566,1450
Cc1ccccc1C(=O)Nc1nnc(SC(C)C)s1,0,0,-1,1889,1572,1582
COC(=O)c1ccc(C(=O)OC)c(NC(=O)c2cc3ccccc3o2)c1,24*,-4,4,/,1501,/
CC(C)NC(=O)NC(=O)COC(=O)c1ccccc1F,0,3,7,1701,1407,1341
Cc1cccc(CSc2nc3c(c(-c4cccs4)c2C#N)CN(C)CC3)c1,-1,-4,1,1666,1415,1672
O=C(N/N=C/c1cn(-c2ccccc2)nc1-c1cccnc1)c1cccnc1,18,3,10,2335*,1628,1612
Cc1ccccc1NC(=O)c1c(C)nc(SCC(=O)OCc2ccccc2)c(C#N)c1-c1ccc(F)cc1,1,-5,-2,1564,1588,1628
Cc1cc(C)nc(/N=c2/ssnc2Cl)c1,9,28*,-4,/,1451,/
Cc1ccc(OCC(=O)NNC(=O)C(=O)NC(C)(C)C)cc1,21*,7,7,2454*,1515,1508
N#Cc1cc2c(nc1SCc1ccccc1)CCC2,85*,8,13,/,1654,/
O=C(CSc1nc2nc3c(cc2c(=O)n1-c1ccccc1)CCCC3)Nc1cccc2ccccc12,3,-2,12,2437*,2372*,2727*
Nc1cc(=O)[nH]c(SCC(=O)Nc2cc(S(=O)(=O)N3CCOCC3)ccc2Cl)n1,3,-2,0,1910,1697,1565
